The list is not random: actives were taken first. Their share in the collection is about 2.4%.
D2 antagonist = antagonists of human D2 dopamine receptor | HEK293 TREx D2 cells, calcium flux, dopamine EC80 | 340,000 tested, 2% active | P14416 | inhibition, % at 10 µM; in the data active = inhibition above about 30%; inactive = below that, where a call was filed; also: 0% is about no effect
Target sequence (P14416 whole entry, looked up): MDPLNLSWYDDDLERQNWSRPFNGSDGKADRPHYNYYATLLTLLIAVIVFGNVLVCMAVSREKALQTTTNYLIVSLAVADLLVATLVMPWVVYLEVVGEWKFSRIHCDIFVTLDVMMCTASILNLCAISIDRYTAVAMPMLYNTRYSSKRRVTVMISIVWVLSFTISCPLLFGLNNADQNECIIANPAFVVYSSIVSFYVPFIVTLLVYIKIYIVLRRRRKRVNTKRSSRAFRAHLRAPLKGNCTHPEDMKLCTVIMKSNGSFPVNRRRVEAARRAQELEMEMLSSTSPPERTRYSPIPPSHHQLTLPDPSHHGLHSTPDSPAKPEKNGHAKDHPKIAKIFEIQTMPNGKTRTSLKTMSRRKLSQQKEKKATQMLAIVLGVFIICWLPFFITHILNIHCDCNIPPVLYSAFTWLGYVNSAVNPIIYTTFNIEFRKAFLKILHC
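Antagonism is scored as inhibition of an EC80 dopamine-evoked calcium signal in a force-coupled, tetracycline-inducible HEK293 T-REx D2 line, with compound present 180 s before agonist.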
D2 PAM-1 = potentiates the human D2 dopamine receptor allosterically | potentiation, % (test concentration not listed) | DiscoveRx D2 beta-arrestin cells, luminescence, 90 min; 100% = 57 uM dopamine signal | 360,000 tested, 0.23% active; in the data active = potentiation above about 50%; inconclusive = mostly about 30% to 49%
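D2 cells co-treated with compound plus 50 nM dopamine (EC20) for 90 min at 37 deg C to detect potentiation. Beta-arrestin recruitment was read as enzyme-fragment luminescence after 1 h at ambient temperature. Full response was set by 57 uM dopamine.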
D2 ag-1 = activates the human D2 dopamine receptor. P14416. 340,000 tested, 0.53% active. activation, % at 2 µM. HEK293 T-REx D2 cells, calcium flux agonist mode;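 active = activation over 3 SD above normal in the single-dose calcium agonist read, cut at about 30% in these data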; also: 0% is about no effect
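Calcium-flux readout, 1 cycle/sec over 180 s following compound pin transfer, in inducible HEK293 Trex D2 cells (force-coupled); dopamine controls included. Positive calcium responses during this window marked compounds as potential agonists.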
D2 ag-2 = human D2 receptor agonism in beta-arrestin assay; DiscoveRx PathHunter D2 beta-arrestin, luminescence, 90 min; 100% = 57 uM dopamine signal; activation, % (concentration not given with the values); 360,000 tested, 0.084% active; AID 624465; in the data active = activation above about 40%; inconclusive = between about 15% and that limit
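DiscoveRx PathHunter D2 beta-arrestin cells (2,100/well) attached overnight, then compound-stimulated 90 min at 37 C in HBSS/10 mM HEPES/0.1% Tween-20 buffer; beta-galactosidase complementation read by luminescence after 1 h at ambient temperature. Dopamine 57 uM final (EC100) as control.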
D2 PAM-2 = positively modulates the human D2 dopamine receptor allosterically; potentiation, % at 10 µM; P14416; HEK293 T-REx D2, calcium flux, EC20 dopamine potentiation; 340,000 tested, 0.34% active;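 active = potentiation over 3 SD above the plate norm, cut at about 30% in these data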; also: 0% is about no effect
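Calcium flux readout, no-wash dye, 1 read/s. Inducible HEK293 Trex D2 line, overnight 30 C. Compound alone 180 s (agonist flags), then EC20 dopamine, another 180 s to score potentiation.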
* marks the source's active call; other numbers are inactive results.

Screening O=[N+]([O-])c1cccc(CN2CCN(c3cccc4[nH]ccc34)CC2)c1 returned D2 antagonist 42*, D2 PAM-1 -27, D2 ag-1 5, D2 ag-2 -8 and D2 PAM-2 -21.
`O=C(CSc1nc2c([nH]c3ccccc32)c(=O)n1-c1ccc(F)cc1)NCc1ccc(F)cc1` gave D2 ag-1 0 and D2 PAM-2 2.
Screening CC(=O)Nc1ccc(Oc2sc(C(=O)c3ccccc3)c(N)c2C#N)cc1 returned D2 antagonist 31*, D2 PAM-1 -10, D2 ag-1 0, D2 ag-2 -3 and D2 PAM-2 -5.
For O=C(Nc1ccccc1C(F)(F)F)N1CCC(N2CCCCC2)CC1 the results were D2 antagonist -2, D2 PAM-1 -9, D2 ag-1 1, D2 ag-2 -4 and D2 PAM-2 9.
For CS(=O)(=O)N(CC(N)=O)c1cccc(Br)c1 the results were D2 antagonist -4, D2 PAM-1 inconclusive, D2 ag-1 1, D2 ag-2 1 and D2 PAM-2 48*.
`CCCCc1ccc(NC(=S)NCCc2ccc(F)cc2)cc1` gave D2 antagonist 30*, D2 PAM-1 -11, D2 ag-1 0, D2 ag-2 0 and D2 PAM-2 -25.
C=CC(C)(C)c1[nH]cnc1/C=C1\NC(=O)C(C(C)C)NC1=O (stereo not drawn) was read as D2 antagonist 76*, D2 PAM-1 1, D2 ag-1 1, D2 ag-2 1 and D2 PAM-2 6.
`CCn1cc(CN2CCC(C(=O)Nc3ccc(Oc4cccnc4)cc3)CC2)c(C)n1` gave D2 antagonist -6, D2 PAM-1 -25, D2 ag-1 0, D2 ag-2 -6 and D2 PAM-2 -9.
COCCn1c(SCC(=O)c2c(N)n(C3CC3)c(=O)[nH]c2=O)nnc1-c1ccc(Cl)cc1 was read as D2 antagonist 11, D2 PAM-1 -4, D2 ag-1 0, D2 ag-2 40* and D2 PAM-2 -1.
CC(=O)C1=C(c2ccc(Br)cc2)N(C(C)=O)n2c(nnc2C2CCCCC2)S1 was read as D2 PAM-2 -4.
For O=C(c1ccco1)N1CCN(C(c2cccs2)c2nnnn2C2CCCC2)CC1 (stereo not drawn) the results were D2 antagonist 7, D2 PAM-1 -8, D2 ag-1 0, D2 ag-2 1 and D2 PAM-2 -6.
Screening Cc1cc(C)c(NC(=O)C2CCCN(S(=O)(=O)c3c(C)noc3C)C2)c(C)c1 (stereo not drawn) returned D2 ag-1 -1 and D2 PAM-2 30.
For CS(=O)(=O)c1nc(-c2cccs2)cc(C(F)(F)F)n1 the results were D2 antagonist 9, D2 ag-1 2 and D2 PAM-2 1.
O=C(Oc1cccc(Oc2ccccc2)c1)N1CCOCC1 was read as D2 antagonist 41*, D2 PAM-1 -5, D2 ag-1 -1, D2 ag-2 0 and D2 PAM-2 7.
Screening Cc1ccc(CO/N=C\Cc2snc(Sc3ncc(C(F)(F)F)cc3Cl)c2C#N)cc1 returned D2 antagonist 33*, D2 PAM-1 11, D2 ag-1 0, D2 ag-2 2 and D2 PAM-2 -1.
For COc1ccc(-c2cc(C#N)nc(N3CCN(C)CC3)n2)cc1 the results were D2 antagonist 55*, D2 PAM-1 -20, D2 ag-1 -4, D2 ag-2 -4 and D2 PAM-2 -21.
For COc1ccc(Oc2nc3c(C)cccn3c(=O)c2/C=C(\C#N)c2nc3ccccc3[nH]2)cc1 the results were D2 ag-1 1 and D2 PAM-2 -3.
`CCOc1cc(CNCCc2ccc(S(N)(=O)=O)cc2)ccc1OCc1ccccc1` gave D2 antagonist 4, D2 PAM-1 -10, D2 ag-1 0, D2 ag-2 -3 and D2 PAM-2 41*.
Screening Cc1oc2ncn(CC(C)C)c(=O)c2c1C(=O)N1CCN(c2cccc(C(F)(F)F)c2)CC1 returned D2 ag-1 1 and D2 PAM-2 4.
For CC(=O)N1CCC(C(=O)NCCOc2cccc(C)c2)CC1 the results were D2 antagonist 35*, D2 PAM-1 1, D2 ag-1 -1, D2 ag-2 1 and D2 PAM-2 -2.
Screening Cc1c(C(=O)NCc2ccccc2C(F)(F)F)sc(=O)n1Cc1ccc2c(c1)OCO2 returned D2 PAM-1 -6 and D2 ag-2 8.
`Cc1cc(N2CCN(Cc3ccccc3)CC2)n2nc(C)c(-c3ccccc3)c2n1` gave D2 antagonist 18, D2 PAM-1 -8, D2 ag-1 -1, D2 ag-2 -3 and D2 PAM-2 -12.
Screening CCS(=O)(=O)N1Cc2ccccc2CC1C(=O)N(C)CC(=O)Nc1cccc(F)c1 (stereo not drawn) returned D2 antagonist 41*, D2 PAM-1 -10, D2 ag-1 1, D2 ag-2 -5 and D2 PAM-2 -6.
Screening C/C(=N\NC(=O)C1(C)CC1(Br)Br)c1cccc(NC(=O)C2CCC2)c1 (stereo not drawn) returned D2 antagonist 30*, D2 PAM-1 2, D2 ag-1 -1, D2 ag-2 -5 and D2 PAM-2 -1.
Cc1nonc1OCCN1CCN(c2ccccc2[N+](=O)[O-])CC1 was read as D2 antagonist 53*, D2 PAM-1 -16, D2 ag-1 16, D2 ag-2 2 and D2 PAM-2 -40.
`CNS(=O)(=O)c1ccc(N=Cc2c(C)[nH]n(-c3ccc(C)cc3C)c2=O)cc1` gave D2 antagonist 42*, D2 PAM-1 1, D2 ag-1 1, D2 ag-2 -3 and D2 PAM-2 -7.
`O=C(C1CCN(c2ncnc3c2nc2n3CCCCC2)CC1)N1CCCCC1` gave D2 antagonist 13, D2 PAM-1 -8, D2 ag-1 35*, D2 ag-2 6 and D2 PAM-2 -12.
For COc1cc(C2CC(=O)Oc3c(C(CCN4CCCC(C)C4)c4ccc(N(C)C)cc4)c(OC)cc(OC)c32)cc(OC)c1OC (stereo not drawn) the results were D2 antagonist 44*, D2 PAM-1 -24, D2 ag-1 0, D2 ag-2 1 and D2 PAM-2 -18.
`CC(=O)Nc1ccc(C(=O)Nc2ccc(S(=O)(=O)N3CCOCC3)cc2)cc1` gave D2 antagonist -6, D2 PAM-1 1, D2 ag-1 1, D2 ag-2 4 and D2 PAM-2 3.
`N/C(=N\OC(=O)c1cccs1)c1ccc(Cl)cc1` gave D2 antagonist -7, D2 PAM-1 inconclusive, D2 ag-1 0, D2 ag-2 50* and D2 PAM-2 -6.
`COC(=O)c1c(-c2cccs2)csc1NC(=O)c1ccc(C(C)(C)C)cc1` gave D2 ag-1 1 and D2 PAM-2 22.
`CCOC(=O)c1c(C)c(-c2ccccc2)n(CC(=O)Nc2cccc(F)c2)c1C` gave D2 ag-1 0 and D2 PAM-2 -2.
For Cc1cccc(NC(=O)Cn2cnc3sc(C)c(S(=O)(=O)N4CCC(C)CC4)c3c2=O)n1 the results were D2 antagonist 32*, D2 PAM-1 2, D2 ag-1 -1, D2 ag-2 3 and D2 PAM-2 22.

Assay outcomes (PubChem BioAssay)
